This is part of a sample that, as a whole, favours compounds with a hit. Of some 79,000 tested, about 15% had one in any assay. Values without a mark were called inactive. The source made the active and inactive calls. No stated cut-off is given here; in the data, active means growth inhibition above about 70%; inactive means the rest.
Assays:
[1] = NCI Yeast Anticancer Drug Screen. Data for the rad50 strain (AID 155);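 further: 0% = growth of vehicle-only cultures of the same strain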; conditions: S. cerevisiae rad50 strain growth inhibition, stronger effect = higher value
Outline: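 Cells are treated with compound, grown, and their growth is then scored against vehicle-only cultures of the same repair-deficient yeast strain.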

[2] = NCI Yeast Anticancer Drug Screen. Data for the mec2-1 strain (AID 157); conditions: S. cerevisiae mec2-1 strain, stronger effect = higher value
Outline: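 Yeast mec2-1 mutant treated with compound. Readout: growth inhibition vs vehicle controls.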

[3] = NCI Yeast Anticancer Drug Screen. Data for the sgs1 mgt1 strain (AID 161);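 further: 0% = growth of cultures given vehicle only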; conditions: S. cerevisiae sgs1 mgt1 strain, stronger effect = higher value
Outline: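 Genetically altered yeast, compound exposure, growth inhibition relative to vehicle.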

[4] = NCI Yeast Anticancer Drug Screen. Data for the cln2 rad14 strain (AID 165);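 further: 0% = growth equal to vehicle treated cultures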; conditions: S. cerevisiae cln2 rad14 strain, stronger effect = higher value
Outline: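 cln2 rad14 yeast strain; compound exposure; growth inhibition read vs vehicle controls.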

[5] = NCI Yeast Anticancer Drug Screen. Data for the bub3 strain (AID 167); conditions: S. cerevisiae bub3 mutant strain, stronger effect = higher value
Outline: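 Part of a panel of yeast mutants defective in DNA damage repair or cell cycle regulation. Each strain is grown with compound, and inhibition is calculated relative to solvent-treated cultures.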

[6] = NCI Yeast Anticancer Drug Screen. Data for the mlh1 rad18 strain (AID 175); conditions: S. cerevisiae mlh1 rad18 strain growth inhibition, stronger effect = higher value
Outline: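 Yeast w/ defined DNA-repair lesions; compound exposure; growth vs vehicle controls → % inhibition.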

[7] = at 5.0 µM (retest, dose inferred, filed as 0.5)
[8] = at 50.0 µM (retest, dose inferred, filed as 5.0)

Row | SMILES | growth inhibition [1, 7] | growth inhibition [1, 8] | growth inhibition ([1]; at 50.0 µM) | growth inhibition [2, 7] | growth inhibition [2, 8] | growth inhibition ([2]; at 50.0 µM) | growth inhibition [3, 7] | growth inhibition [3, 8] | growth inhibition ([3]; at 50.0 µM) | growth inhibition [4, 7] | growth inhibition [4, 8] | growth inhibition ([4]; at 50.0 µM) | growth inhibition [5, 7] | growth inhibition [5, 8] | growth inhibition ([5]; at 50.0 µM) | growth inhibition [6, 7] | growth inhibition [6, 8] | growth inhibition ([6]; at 50.0 µM)
1 | CC(C)[C@H](N)C(=O)NCCNC(=O)[C@@H](N)C(C)C | 90% (active) | 99% (active) | -24.6% | 66% | 99% (active) | -4.9% | 62% | 99% (active) | -14.2% | 89% (active) | 99% (active) | 17.2% | 93% (active) | 100% (active) | 37.1% | 89% (active) | 99% (active) | 4.4%
2 | SCCc1ccccn1 | -3% | 20% | 0.4% | -2% | 20% | 42% | 1% | 13% | 3.65% | -6% | 10% | 15.1% | -1% | 14% | 32.1% | -1% | 19% | 73.1% (active)
3 | c1ccc2cc3c(cc2c1)Nc1c2ccccc2nc2cccc-3c12 | 31% | 70% (active) | 54% | 17% | 57% | 70.5% (active) | 24% | 72% (active) | 79.4% (active) | 25% | 54% | 56.5% | 15% | 78% (active) | 81.3% (active) | 29% | 71% (active) | 89.8% (active)
4 | CC(C)OC1=C(Cl)C(=O)c2c(cccc2[N+](=O)[O-])C1=O | 32% | 99% (active) | 26.8% | 38% | 100% (active) | 99.1% (active) | 48% | 99% (active) | 99.4% (active) | 19% | 100% (active) | 88.5% (active) | 38% | 94% (active) | 98.5% (active) | 41% | 100% (active) | 71% (active)
5 | CCOC(=O)Cc1csc2[n+]1C(=O)/C(=C/c1ccc(OC)c(OC)c1)S2 | -11% | 11% | 95.2% (active) | -14% | 10% | 94.2% (active) | -11% | 14% | 94.2% (active) | -1% | 8% | 93% (active) | -22% | -2% | 95.7% (active) | -17% | 17% | 93% (active)
6 | CCOP(=O)(OCC)/C(C#N)=C/c1ccc(C(F)(F)F)cc1 | 20% | 90% (active) | 89.5% (active) | -16% | 94% (active) | 91.7% (active) | 4% | 93% (active) | 90.9% (active) | 12% | 95% (active) | 89.4% (active) | 28% | 97% (active) | 89.4% (active) | 3% | 90% (active) | 86.8% (active)
7 | COc1ccc(Nc2nc3ccccc3s2)cc1 | 1% | 15% | 21% | -3% | 0% | 35.4% | 0% | 35% | 38.3% | -7% | -14% | -66% | 5% | 42% | 85.8% (active) | 10% | 15% | 58.7%
8 | Cc1nc(Cl)c(C#N)c(C)c1[N+](=O)[O-] | -103% | 91% (active) | 79.9% (active) | -31% | 81% (active) | 81.9% (active) | -46% | 84% (active) | 70.3% (active) | -37% | 75% (active) | 87% (active) | -63% | 83% (active) | 75.3% (active) | -115% | 91% (active) | 84.8% (active)
9 | OC1CC2OC2C1O (configuration not stated) | -2% | 3% | -6.25% | -5% | 3% | 3.75% | -2% | 1% | -4.95% | -1% | -1% | 69.6% | 2% | 7% | 18.6% | -1% | 2% | -11.4%
10 | O=C(CC(O)(C(F)(F)Cl)C(F)(F)Cl)CC(O)(C(F)(F)Cl)C(F)(F)Cl | 94% (active) | 100% (active) | 99.1% (active) | 97% (active) | 100% (active) | 99.5% (active) | 93% (active) | 99% (active) | 99.5% (active) | 95% (active) | 99% (active) | 99.3% (active) | 91% (active) | 100% (active) | 99.6% (active) | 97% (active) | 100% (active) | 99.2% (active)
11 | CC(=O)/C(=C\c1ccc(N(C)C)cc1)C(C)=[N+](C)C(=O)c1c(/[N+](C)=C(C)\C(=C\c2ccc(N(C)C)cc2)C(C)=O)ncn1C | 31% | 47% | 87.7% (active) | 14% | 70% (active) | 7.45% | 47% | 66% | 77.3% (active) | -5% | 43% | 24.7% | 10% | 43% | 43.4% | 49% | 53% | 85% (active)
12 | CCCCCCCOc1ccc(C=O)cc1OC | 0% | 41% | 7.3% | -1% | 35% | 44% | 3% | 45% | 38.6% | -2% | 26% | 36.9% | -1% | 38% | 50% | 1% | 46% | 33.8%
13 | C/C(=N/NC(=O)C[n+]1ccccc1)C(CN(CC(C)C)CC(C)C)C(=O)Nc1ccc(C)cc1C (configuration not stated) | 5% | 5% | 30.1% | -10% | -10% | 40.2% | 5% | 5% | 8.65% | 5% | 5% | 41% | 12% | 12% | 58% | 6% | 6% | 70.2% (active)
14 | C#Cc1cccc(N=Cc2cc(Cl)cc(Cl)c2O)c1 | 13% | 90% (active) | 94.6% (active) | 8% | 90% (active) | 94.3% (active) | 20% | 97% (active) | 97.8% (active) | -1% | 91% (active) | 62.4% | -1% | 80% (active) | 89.9% (active) | 20% | 98% (active) | 97.2% (active)
15 | CSc1cc(N)nc(N)n1 | 3% | -4% | 73% (active) | 3% | 2% | 79.3% (active) | 4% | 14% | 80.3% (active) | 1% | 3% | 83.2% (active) | 1% | -3% | 38.9% | 2% | -6% | 93.4% (active)
16 | O=C1C=CC(=O)c2nc3c(nc21)[nH]c1ccccc13 | -9% | 91% (active) | 95.7% (active) | -12% | 94% (active) | 95.4% (active) | -23% | 95% (active) | 94.7% (active) | -20% | 94% (active) | 93.5% (active) | -41% | 93% (active) | 91.4% (active) | -44% | 92% (active) | 95.5% (active)
17 | CCCCCCCC/C=C\CCCCCCCC(=O)NCCN(C)C | -1% | 99% (active) | 99.3% (active) | 5% | 100% (active) | 99.4% (active) | 33% | 99% (active) | 99.5% (active) | 2% | 99% (active) | 68.2% | 2% | 99% (active) | 97.2% (active) | 22% | 99% (active) | 99.5% (active)
18 | CC1CCCC(C(c2c[nH]c3ccccc23)c2c[nH]c3ccccc23)C1=O (configuration not stated) | 1% | 98% (active) | 96.8% (active) | 1% | 98% (active) | 58.6% | 3% | 97% (active) | 79.7% (active) | 0% | 98% (active) | 76.3% (active) | -11% | 96% (active) | 46% | -5% | 98% (active) | 97.2% (active)
19 | Cc1cc(N(CCC#N)CCC#N)ccc1/C(Sc1ccccc1)=C(\NC(=O)/C=C/c1ccccc1)C(=O)Sc1ccccc1 | 28% | 28% | 86.6% (active) | 21% | 21% | 90% (active) | 25% | 25% | 90.9% (active) | 17% | 17% | 64.5% | 21% | 21% | 87.2% (active) | 24% | 24% | 75.1% (active)
